From the supplement of paper PMC6607015
Where a name gives a salt, the structure may show the parent alone.

system: HeLa MZ; test: filipin (cholesterol) integrated intensity within LBPA endosomes, Z-score; higher = more cholesterol in LBPA endosomes; settings: compound concentration in added solution (µM; 5 µl added to 20 µl cells): 10; 18 h
Outline: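 HeLa MZ or A431 cells (3,500/well in 20 µl) were seeded onto 5 µl of 10 µM compound solution in duplicate 384-well imaging plates, incubated 18 h, then fixed in 4% PFA. Cells were stained with 6C4 anti-LBPA antibody, filipin, propidium iodide and CellTracker green, and four 20× images were taken per well. MetaXpress segmentation gave per-cell integrated LBPA or filipin intensity, either whole-cell or within LBPA endosomes. Values are Z-scores normalised in AcuityXpress.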

| Compound | filipin (z-score) |
| --- | --- |
| C[N+]1(C)[C@@H]2CC[C@H]1C[C@@H](OC(=O)C(CO)c1ccccc1)C2 (some centres not stated) [Methylatropine nitrate] | -0.173 |
| COc1ccc(C(=O)N2CCCC2=O)cc1 [Aniracetam] | -0.3 |
| CC(C)c1c(CN(C)C(C)Cc2ccccc2)n(C)n(-c2ccccc2)c1=O (configuration not stated) [Famprofazone] | -0.445 |
| CC(=O)OCC1=C(C(=O)O)N2C(=O)[C@@H](N)[C@H]2SC1 [Cephalosporanic acid, 7-amino] | -0.604 |
| O=P1(N(CCCl)CCCl)NCCCO1 (configuration not stated) [Cyclophosphamide] | 0.352 |
| C#CCN(C)[C@H](C)Cc1ccccc1 [Selegiline hydrochloride] | -0.657 |
| CC(=O)[C@H]1CC[C@H]2[C@@H]3CC[C@H]4C[C@H](O)CC[C@]4(C)[C@H]3C(=O)C[C@]12C [Alfaxalone] | -0.0632 |
| Cc1cc(C(C#N)c2ccc(Cl)cc2)c(Cl)cc1NC(=O)c1cc(I)cc(I)c1O (configuration not stated) [Closantel] | -0.663 |
| C[C@]12C[C@H]3S[C@H]3C[C@@H]1CC[C@@H]1[C@@H]2CC[C@]2(C)[C@@H](O)CC[C@@H]12 [Epitiostanol] | -0.401 |
| C=CCC1(CC(C)C)C(=O)NC(=O)NC1=O [Butalbital] | -0.51 |
| O=C([O-])c1ccccc1-c1c2cc(Br)c(=O)cc-2oc2[c]([Hg+])c([O-])c(Br)cc12.[Na+].[Na+].[OH-] [Merbromin] | -0.65 |
| C#C[C@]1(O)CC[C@H]2[C@@H]3CCC4=CC(=O)CCC4=C3C=C[C@@]21CC [Gestrinone] | -0.437 |
| CNC(C)(C)Cc1ccccc1 [Mephentermine hemisulfate] | -0.403 |
| C1CCc2nnnn2CC1 [Pentylenetetrazole] | -0.614 |
| Clc1ccc(C(OCCN2CCCCC2)c2ccccc2)cc1 (configuration not stated) [Cloperastine hydrochloride] | 0.777 |
| CN1[C@@H]2C[C@@H](OC(=O)[C@H](CO)c3ccccc3)C[C@H]1[C@@H]1O[C@@H]12 [Scopolamine hydrochloride] | -0.0653 |

| Compound | filipin (z-score) |
| --- | --- |
| CC(Cc1ccc(O)cc1)NCC(O)c1cc(O)cc(O)c1 (configuration not stated) [Fenoterol hydrobromide] | -0.584 |
| COc1ccc2c(c1)[C@]13CCCC[C@@H]1[C@H](C2)N(C)CC3 [Dextromethorphan hydrobromide monohydrate] | 0.237 |
| CN1[C@@H]2CC[C@H]1C[C@@H](OC(=O)C(CO)c1ccccc1)C2 (some centres not stated) [Atropine sulfate monohydrate] | -0.345 |
| CC(=O)O[C@H]1CC[C@@]2(C)C(=CC[C@@H]3[C@@H]2CC[C@]2(C)C(=O)CC[C@@H]32)C1 [Dehydroisoandosterone 3-acetate] | -0.214 |
| O=c1[nH]oc2c1CCNC2 [THIP Hydrochloride] | -0.582 |
| O=C(CCCN1CCC(n2c(=O)[nH]c3ccccc32)CC1)c1ccc(F)cc1 [Benperidol] | 1.91 |
| CC1OC(OC2/C=C/C=C/C=C/C=C/CC/C=C/C=C/[C@H](C)[C@@H](O)[C@@H](C)[C@H](C)OC(=O)CC(O)CC(O)CC(O)CCC(O)C(O)C[C@]3(O)CC(O)C(C(=O)O)C(C2)O3)C(O)C(N)C1O (some centres not stated) [Nystatine] | -0.223 |
| CCNC1(c2cccs2)CCCCC1=O (configuration not stated) [Tiletamine hydrochloride] | -0.463 |
| C=C(C)[C@@H]1[C@H]2OC(=O)[C@@H]1[C@]1(O)C[C@H]3O[C@]34C(=O)O[C@H]2[C@]14C [Picrotoxinin] | -0.32 |
| CC(C)C[C@H]1C(=O)N2CCC[C@H]2[C@]2(O)O[C@](NC(=O)[C@@H]3C=C4c5cccc6[nH]c(Br)c(c56)C[C@H]4N(C)C3)(C(C)C)C(=O)N12 [Bromocryptine mesylate] | 0.695 |
| CCC1(C)CC(=O)NC(=O)C1 [Bemegride] | -0.434 |
| C[C@]12CC[C@H](O)C[C@@H]1CC[C@@H]1[C@@H]2CC[C@]2(C)C(=O)CC[C@@H]12 [Epiandrosterone] | 1.85 |
| N[C@@H]1C[C@H]1c1ccccc1 [Tranylcypromine hydrochloride] | -0.53 |
| CCCCCC[C@H]1C(=O)O[C@H](C)[C@H](NC(=O)c2cccc(NC=O)c2O)C(=O)O[C@@H](C)[C@@H]1OC(=O)CC(C)C [Antimycin A] | -0.994 |
| CC(C)CC(N(C)C)C1(c2ccc(Cl)cc2)CCC1 (configuration not stated) [Sibutramine HCl] | -0.424 |
| CCC(C)C1O[C@]2(C=C[C@@H]1C)C[C@@H]1CC(C/C=C(\C)[C@@H](OC3C[C@H](OC)[C@@H](OC4C[C@H](OC)[C@@H](O)[C@H](C)O4)[C@H](C)O3)[C@@H](C)/C=C/C=C3\COC4[C@H](O)C(C)=CC(C(=O)O1)[C@]34O)O2 (some centres not stated) [Avermectin B1a] | -0.0937 |
